These results are taken from PubChem BioAssay (NCI).

Common to all, as to assay: NCI-60 one-dose screen, 48 h (100 = growth as untreated, 0 = no growth, -100 = all killed)
The subject of one experiment is T-47D breast. Particulars: 10 µM.
A further experiment deals with MDA-MB-435 melanoma. Particulars: 10 µM.
A further experiment has as its system MCF7 breast. The settings on record: 10 µM unless noted.
For another experiment, the system named is HCT-116 colon. Particulars: 10 µM.
The test system of a further experiment is KM12 colon. The settings on record: 10 µM.
A further experiment has as its system BT-549 breast. Particulars: 10 µM.
The subject of the next experiment is SW-620 colon. The settings on record: 10 µM.
Another experiment deals with HCC-2998 colon. Particulars: 10 µM.

Compounds without any hit were thinned out: in the full panel of roughly 83,000, 20% have a hit.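 Plates (96-well) were seeded with cells, treated with compound at one concentration, and incubated for 48 hours before percent growth was determined.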 A number with no mark means an inactive call. Calls of active or inactive are those of the source. The calls were made as follows: active = growth percent below 10; inactive = the rest.

Regarding `O=C(/C=C/C(=O)c1ccccc1)c1ccccc1`, the growth was 92.4% with T-47D breast; 100% in the experiment on MDA-MB-435 melanoma; 75.2% in the experiment on MCF7 breast; 87.6% in the experiment with HCT-116 colon; 111% with KM12 colon.

Take `NC(C(=O)O)C(O)c1ccco1` (stereo not drawn): the growth was 109% in the experiment with BT-549 breast; 107% in the experiment on MDA-MB-435 melanoma; 102% in the experiment on SW-620 colon; 95.2% in the experiment with MCF7 breast; 111% in the experiment with HCT-116 colon; 107% in the experiment on HCC-2998 colon. Moreover, the growth in the experiment with KM12 colon is 107%.

In the case of `CSc1[nH]c(=O)ncc1F`, the growth in the experiment with BT-549 breast is 94.1%; in the experiment on MDA-MB-435 melanoma it was 102%; in the experiment on SW-620 colon, 102%; with MCF7 breast, 96%; in the experiment with HCT-116 colon it was 98.3%; with HCC-2998 colon, 96.8%. The growth in the experiment with KM12 colon was 104%.

As to `N#Cc1ccc(OC(=O)Nc2ccc(Cl)c(Cl)c2)cc1`, the growth with BT-549 breast is 93.3%; with MDA-MB-435 melanoma, 99.3%; with SW-620 colon, 96.2%; in the experiment on MCF7 breast, 44.5%; in the experiment with HCT-116 colon, 50%; with HCC-2998 colon, 87.1%. Further, the growth with KM12 colon is 42.9%.

For the compound `CC1(C)N=C(N)N=C(N)N1c1cccc(Br)c1`, the growth with BT-549 breast is 46.7%; in the experiment on MDA-MB-435 melanoma, 26.3%; in the experiment on SW-620 colon, 36.6%; with MCF7 breast, 23.6%; in the experiment on HCT-116 colon it was 22.9%; with HCC-2998 colon, 23.4%. The growth with KM12 colon is 40.6%.

As for `CCCC(C)OCC(=O)O` (stereo not drawn), the growth was 127% in the experiment with BT-549 breast; 108% in the experiment with MDA-MB-435 melanoma; 101% in the experiment on SW-620 colon; 99.9% in the experiment with MCF7 breast; 101% with HCT-116 colon; 106% in the experiment with HCC-2998 colon. In addition, the growth with KM12 colon is 101%.

With `Cc1cc2nc(CC(=O)c3cccc([N+](=O)[O-])c3)c(=O)[nH]c2cc1C`, the growth was 87% in the experiment on BT-549 breast; 93.9% in the experiment on MDA-MB-435 melanoma; 93.7% with SW-620 colon; 74.8% in the experiment with MCF7 breast; 54.8% in the experiment on HCT-116 colon; 89.9% with HCC-2998 colon. In the experiment on KM12 colon, the growth was 86.6%.

As to `CCOC(=O)C/C(C)=N\O`, the growth in the experiment with BT-549 breast is 97.1%; with MDA-MB-435 melanoma it was 107%; in the experiment on SW-620 colon, 101%; in the experiment on MCF7 breast it was 101%; with HCT-116 colon it was 103%; in the experiment on HCC-2998 colon, 101%. The growth in the experiment on KM12 colon is 104%.

For `CCOC(=O)CCCC(=O)OCC`, the growth with BT-549 breast was 104%; in the experiment with MDA-MB-435 melanoma, 106%; with SW-620 colon, 102%; in the experiment on MCF7 breast it was 97.9%; in the experiment on HCT-116 colon it was 97.9%; in the experiment on HCC-2998 colon, 105%. The growth with KM12 colon is 99.6%.

Take `CC(=O)Nc1cccc(NC(C)=O)n1`: the growth with BT-549 breast was 107%; in the experiment with MDA-MB-435 melanoma it was 101%; in the experiment with SW-620 colon it was 99.1%; in the experiment on MCF7 breast, 99%; with HCT-116 colon, 98.9%; in the experiment with HCC-2998 colon it was 130%. Further, the growth in the experiment with KM12 colon was 105%.

With `COc1ccc(C2OC(N)=C(O)C2=O)cc1OC` (stereo not drawn), the growth in the experiment on BT-549 breast was 102%; in the experiment with MDA-MB-435 melanoma, 110%; in the experiment on SW-620 colon it was 103%; in the experiment with MCF7 breast it was 93.8%; with HCT-116 colon, 99.7%; in the experiment on HCC-2998 colon it was 107%. Besides, the growth in the experiment on KM12 colon is 109%.

`CN(C)c1nc2c([nH]1)c(=O)n(C)c(=O)n2C`: the growth in the experiment on BT-549 breast was 103%; in the experiment with MDA-MB-435 melanoma it was 111%; in the experiment on SW-620 colon, 102%; with MCF7 breast, 106%; in the experiment on HCT-116 colon, 97%; in the experiment on HCC-2998 colon, 89.8%. Further, the growth with KM12 colon was 109%.

Consider `COC(=O)c1cc(-c2ccc(Cl)c(Cl)c2)[nH]c(=O)c1C#N`, for which the growth in the experiment with BT-549 breast was 104%; in the experiment on MDA-MB-435 melanoma, 104%; in the experiment with SW-620 colon it was 99.1%; with MCF7 breast, 89.1%; in the experiment on HCT-116 colon, 97.2%; in the experiment on HCC-2998 colon, 117%. Also, the growth in the experiment with KM12 colon was 109%.

Consider `Nc1ccc(NC(=O)c2cccc(N)c2)cc1`, for which the growth with BT-549 breast is 93.3%; in the experiment on MDA-MB-435 melanoma, 104%; with SW-620 colon it was 102%; with MCF7 breast it was 105%; in the experiment on HCT-116 colon, 94.4%; in the experiment with HCC-2998 colon it was 107%. The growth in the experiment on KM12 colon was 103%.

In the case of `O=C(Cc1nc2ccc([N+](=O)[O-])cc2nc1CC(=O)c1cccnc1)c1cccnc1`, the growth with BT-549 breast is 8.87% (active); in the experiment with MDA-MB-435 melanoma it was 89.8%; with SW-620 colon it was 81.3%; with MCF7 breast it was 47.4%; in the experiment with HCT-116 colon it was 50.5%; in the experiment on HCC-2998 colon, 96.2%. In the experiment on KM12 colon, the growth was 63.1%.

In the case of `Cc1cc(C)cc(NCCC#N)c1`, the growth was 123% in the experiment with BT-549 breast; 111% in the experiment on MDA-MB-435 melanoma; 102% in the experiment with SW-620 colon; 101% with MCF7 breast; 106% with HCT-116 colon; 109% with HCC-2998 colon. The growth in the experiment with KM12 colon is 107%.

For the compound `Cc1ccc(C)n1-c1ccsc1C(=O)NNC(=O)CCl`, the growth is 70.1% in the experiment on BT-549 breast; 92.1% in the experiment on MDA-MB-435 melanoma; 108% with SW-620 colon; 78.4% in the experiment on MCF7 breast; 78% in the experiment with HCT-116 colon; 116% in the experiment with HCC-2998 colon. In the experiment with KM12 colon, the growth is 104%.

With `COC(=O)Nc1nc2ccc(C(=O)c3cccs3)cc2[nH]1`, the growth in the experiment with BT-549 breast was 26.3%; in the experiment with MDA-MB-435 melanoma, -47.6% (active); with SW-620 colon it was 24.8%; with MCF7 breast, 14.6%; in the experiment with HCT-116 colon, 11.7%; in the experiment on HCC-2998 colon it was 12.1%. In addition, the growth in the experiment on KM12 colon was 7.54% (active).

For the compound `O=C1C=C(O)C(=O)C=C1O`, the growth in the experiment with BT-549 breast was 103%; in the experiment with MDA-MB-435 melanoma it was 109%; in the experiment with SW-620 colon, 104%; in the experiment on MCF7 breast it was 96.5%; in the experiment with HCT-116 colon it was 105%; in the experiment with HCC-2998 colon, 111%. The growth with KM12 colon was 107%.

In the case of `Cc1cc(C)c(CC(=O)O)c(C)c1`, the growth is 104% with BT-549 breast; 104% with MDA-MB-435 melanoma; 102% in the experiment on SW-620 colon; 95.9% in the experiment on MCF7 breast; 105% in the experiment with HCT-116 colon; 111% in the experiment with HCC-2998 colon. For the same compound, the growth in the experiment with KM12 colon was 103%.
